The text below walks through data of PubChem BioAssay (NCI).

Test [1] in a line: NCI Yeast Anticancer Drug Screen. Data for the rad50 strain (AID 155).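 Further: 0% = growth of vehicle-only cultures of the same strain.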 The note with it: S. cerevisiae rad50 strain growth inhibition; at 50.0 µM; active compounds read high. In short, it runs like this:
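Growth of the mutant yeast was measured after compound exposure and referenced to vehicle-treated cultures.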

A short description of test [2]: NCI Yeast Anticancer Drug Screen. Data for the mec2-1 strain (AID 157). The note with it: S. cerevisiae mec2-1 strain, at 50.0 µM, active compounds read high. The essentials: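 Each compound was tested on mec2-1 yeast, a strain altered in DNA damage repair or cell cycle control. Growth inhibition is reported relative to vehicle.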
Test [3] in a line: NCI Yeast Anticancer Drug Screen. Data for the sgs1 mgt1 strain (AID 161).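 Further: 0% = growth of cultures given vehicle only.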 Particulars: S. cerevisiae sgs1 mgt1 strain, at 50.0 µM, active compounds read high. In short, it runs like this:
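Inhibition of yeast growth, normalised to vehicle-treated controls, is reported for a strain bearing genetic alterations in DNA damage repair.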

Test [4] in a line: NCI Yeast Anticancer Drug Screen. Data for the cln2 rad14 strain (AID 165).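 Further: 0% = growth equal to vehicle treated cultures.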 The note with it: S. cerevisiae cln2 rad14 strain, at 50.0 µM, active compounds read high. In short, it runs like this:
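Test compounds were added to cln2 rad14 yeast cultures; inhibition of growth was then determined by comparison with vehicle treatment.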

Test [5] can be described thus: NCI Yeast Anticancer Drug Screen. Data for the bub3 strain (AID 167). Particulars: S. cerevisiae bub3 mutant strain, at 50.0 µM, active compounds read high. The essentials: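 Whole-cell yeast assay. The mutant strain was incubated with compounds, and growth inhibition was determined by comparison with vehicle-treated cells.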
Test [6] in a line: NCI Yeast Anticancer Drug Screen. Data for the mlh1 rad18 strain (AID 175). The note with it: S. cerevisiae mlh1 rad18 strain growth inhibition; at 50.0 µM; active compounds read high. In short, it runs like this:
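Inhibition values reflect reduced growth of mutant yeast versus vehicle-treated controls following compound exposure; the mutations affect DNA damage repair.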

The panel holds about 79,000 compounds, 15% with a hit somewhere; the sample as a whole holds those more often. Unmarked numbers belong to inactive results. Active and inactive are the calls of the source. No stated cut-off is given here; in the data, active means growth inhibition above about 70%; inactive means the rest.

Regarding `Cc1nc2ccccc2nc1C`, the growth inhibition in test [1] is -15.2%; in test [2] it was -1.8%; in test [3] it was -8.85%; in test [4] it was 1.2%; in test [5] it was -2.35%; in test [6], 4.85%.

Regarding `CC(C)c1nnc(NC(=O)CSC(=S)N2CCOCC2)s1`, the growth inhibition in test [1] was -23.9%; in test [2], -18.1%; in test [3], -5.95%; in test [4], -51.9%; in test [5] it was -16.6%; in test [6], -2.25%.

Regarding `N=c1c2ncn(C3OC(COP(=O)(O)O)C(O)C3O)c2ncn1O` (stereo not given), the growth inhibition in test [1] is 12.7%; in test [2] it was 0%; in test [3] it was -6.6%; in test [4], -18%; in test [5], -9.6%; in test [6], 1.15%.

`O=C1C(=Cc2ccc(Cl)c(Cl)c2)C([O-])=C([P+](c2ccccc2)(c2ccccc2)c2ccccc2)C([O-])=C1[P+](c1ccccc1)(c1ccccc1)c1ccccc1`: the growth inhibition in test [1] was -4.6%; in test [2], -44.6%; in test [3], -7.05%; in test [4], 5.15%; in test [5], -21.9%; in test [6], -19.6%.

For `CC1(C)C(c2ccccc2)C12CCC1(C2=O)C(c2ccccc2)C1(C)C` (stereo not given), the growth inhibition in test [1] was -41.8%; in test [2], -27.8%; in test [3], -36%; in test [4], -6.8%; in test [5], -16.9%; in test [6], -52.4%.

Turning to `COCn1c(C(=O)c2ccc(OC)cc2)cc2ccccc21`, the growth inhibition was 7.45% in test [1]; 11.8% in test [2]; -3.9% in test [3]; -11.5% in test [4]; 16.1% in test [5]; 23.4% in test [6].

Turning to `O=C(O)c1ccc(C(=O)O)c(C(=O)Nc2ccc3c(c2)C(=O)c2ccccc2-3)c1`, the growth inhibition in test [1] is 41.9%; in test [2], -26.6%; in test [3], -2.15%; in test [4], -2.85%; in test [5], 9.7%; in test [6], 48.9%.

For `CC(C)=NOC(=O)Nc1cccc2c1OCO2`, the growth inhibition was -30.3% in test [1]; -19.4% in test [2]; -12% in test [3]; -14.8% in test [4]; -35.5% in test [5]; 4.25% in test [6].

For `CC(=O)OCC1OC(n2c3c(c(-c4ccc(Cl)cc4)c(C#N)c2=S)C(=O)CC(C)(C)C3)C(OC(C)=O)C(OC(C)=O)C1OC(C)=O` (stereo not given), the growth inhibition in test [1] is 16.1%; in test [2], -10.9%; in test [3], 12.6%; in test [4] it was -5.25%; in test [5] it was 23.4%; in test [6], -37.5%.

As for `COc1cc(OC)c(OC(=O)CCl)c(OC)c1`, the growth inhibition in test [1] was -3.85%; in test [2], 1.3%; in test [3], 3.2%; in test [4] it was 1.7%; in test [5] it was 11.2%; in test [6], 17.4%.

For the compound `O=C(/C=C/C(=O)c1ccc(O)cc1)Oc1ccccc1`, the growth inhibition was 33.1% in test [1]; -3.75% in test [2]; 1.1% in test [3]; -15.3% in test [4]; 12.9% in test [5]; 18.1% in test [6].

As for `O=C(NC(=O)C(Cl)Cl)OC1c2cc(Cl)ccc2-c2c(Cl)cc(Cl)cc21` (stereo not given), the growth inhibition in test [1] is 99.1% (active); in test [2] it was 99.5% (active); in test [3], 99.3% (active); in test [4], 98.8% (active); in test [5], 97.8% (active); in test [6], 99.2% (active).

In the case of `COc1ccc(C=Nc2ccc([N+](=O)[O-])cc2O)cc1`, the growth inhibition in test [1] was 12.9%; in test [2], 2.7%; in test [3], 12.1%; in test [4], -10.9%; in test [5] it was 19.6%; in test [6], 1.6%.

As for `NC(=O)NC=O`, the growth inhibition in test [1] was 10.8%; in test [2], -3.95%; in test [3] it was 14.7%; in test [4], 1.25%; in test [5] it was -14.6%; in test [6], 14.3%.

For the compound `O=[N+]([O-])c1ccc2c(c1)C(=Nc1ccccc1)c1cc([N+](=O)[O-])cc([N+](=O)[O-])c1-2`, the growth inhibition in test [1] was 8.3%; in test [2], 5.65%; in test [3] it was 19.1%; in test [4], 21.1%; in test [5], 3.5%; in test [6] it was 13.4%.

For `O=C1NS(=O)(=O)c2cc(Cl)ccc21`, the growth inhibition in test [1] is -34.3%; in test [2], -22.1%; in test [3] it was -23.8%; in test [4], -18.4%; in test [5], -1.85%; in test [6] it was -12.8%.

As to `CC(C)CCCC(C)C1CCC2(C)C3CCC4C(C)(C)C(OCC(C)(C)C)CCC4(C)C3CCC12C` (stereo not given), the growth inhibition is 34% in test [1]; -5.5% in test [2]; 4.7% in test [3]; 7.3% in test [4]; -0.15% in test [5]; -5.4% in test [6].

In the case of `COc1ccc(-c2cn3c(nc4ccccc43)c(C)n2)cc1`, the growth inhibition is -4.8% in test [1]; -3.15% in test [2]; 16.6% in test [3]; -17.9% in test [4]; 21% in test [5]; -11.3% in test [6].

Turning to `c1ccc(B2OC(c3ccccc3)=C(c3ccccc3)O2)cc1`, the growth inhibition is 1.45% in test [1]; -0.25% in test [2]; 17.9% in test [3]; 11.8% in test [4]; -0.45% in test [5]; 13.3% in test [6].

On to `NC(N)=NCc1ccc2c(c1)OCO2`, for which the growth inhibition in test [1] is -28.4%; in test [2], -2.95%; in test [3], -1%; in test [4], 10.1%; in test [5] it was -10.9%; in test [6], -34.1%.
